Most compounds without a hit are left out; they make up all but 2.4% or so of the library.
PERK inh: block of dimerizer-induced PERK translation repression, primary screen, PERK inhibitor project, CHO PERK-DD cells, SEAP luminescence, HTS; actives 0.17% (n = 220,000); inhibition, % at 5.6 µM; Eukaryotic translation initiation factor 2-alpha kinase 3 (Homo sapiens), Q9NZJ5; CHO PERK-DD fusion, SEAP luminescence translation reporter;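 active = inhibition above the mean inhibition of all tested compounds plus 3 SD, set separately per screening campaign, cut at about 2.9% in these data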;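 also: PERK kinase domain activated by AP20187 dimerizer at 100 nM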
Target sequence (Q9NZJ5 whole entry, looked up, the tested form may be a part): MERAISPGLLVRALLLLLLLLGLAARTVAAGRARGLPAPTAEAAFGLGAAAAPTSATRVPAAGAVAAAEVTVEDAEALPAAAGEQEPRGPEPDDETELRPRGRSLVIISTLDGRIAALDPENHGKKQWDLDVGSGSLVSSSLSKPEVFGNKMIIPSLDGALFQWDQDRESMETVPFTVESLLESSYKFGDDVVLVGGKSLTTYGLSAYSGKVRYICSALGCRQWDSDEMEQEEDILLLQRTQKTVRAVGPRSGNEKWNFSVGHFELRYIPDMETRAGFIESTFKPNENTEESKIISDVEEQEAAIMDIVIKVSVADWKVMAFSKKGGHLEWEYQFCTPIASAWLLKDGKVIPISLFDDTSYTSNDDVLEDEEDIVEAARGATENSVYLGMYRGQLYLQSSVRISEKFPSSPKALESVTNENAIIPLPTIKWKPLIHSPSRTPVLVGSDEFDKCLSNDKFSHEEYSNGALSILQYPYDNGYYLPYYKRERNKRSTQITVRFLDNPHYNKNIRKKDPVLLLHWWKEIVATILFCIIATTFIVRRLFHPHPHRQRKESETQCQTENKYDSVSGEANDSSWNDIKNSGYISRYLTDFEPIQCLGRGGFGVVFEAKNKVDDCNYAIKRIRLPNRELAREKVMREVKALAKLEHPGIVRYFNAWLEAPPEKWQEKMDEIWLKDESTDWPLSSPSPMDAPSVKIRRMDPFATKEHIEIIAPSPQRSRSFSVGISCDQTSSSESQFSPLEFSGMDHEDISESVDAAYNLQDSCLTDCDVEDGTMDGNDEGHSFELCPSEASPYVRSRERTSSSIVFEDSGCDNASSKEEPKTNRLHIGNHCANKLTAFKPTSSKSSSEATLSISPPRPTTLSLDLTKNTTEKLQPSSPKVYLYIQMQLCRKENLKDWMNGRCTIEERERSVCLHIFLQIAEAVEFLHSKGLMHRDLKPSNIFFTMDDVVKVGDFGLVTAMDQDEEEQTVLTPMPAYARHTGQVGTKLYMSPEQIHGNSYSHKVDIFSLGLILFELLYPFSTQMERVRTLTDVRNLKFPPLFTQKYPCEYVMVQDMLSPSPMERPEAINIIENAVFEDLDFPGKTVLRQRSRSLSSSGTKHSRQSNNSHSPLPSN
TNF death inh: inhibitors of TNF-alpha triggered necroptosis, primary screen, cell-based, Jurkat FADD-/-, single concentration; Jurkat FADD-/- TNF necroptosis rescue, ATP luminescence, 24 h; 0 = TNF only, 100 = no-TNF cells; activation (protection from cell death), % at 10 µM; actives 0.068% (n = 220,000);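 active = activation, meaning protection from cell death, of at least 50% relative to plate controls; inactive = activation below 50%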;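 also: necroptosis triggered by 40 ng/mL TNF-alpha added together with compound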
WT yeast gro inh: growth inhibition of WT strain, primary screen, mitochondrial fusion inhibitor project, WT and mutant strains, chemical genetic. mitochondrial fusion phenotypic screen. inhibition, % at 10 µM. AID 1362, 2008. actives 2.1% (n = 190,000); in the data active = inhibition above about 58%; tested in S. cerevisiae
PKD1 kinase inh: inhibitors of human PKD1 kinase, biochemical, fluorescence polarization; inhibition, % (concentration not given with the values); Serine/threonine-protein kinase D1 (Homo sapiens), Q15139; PKD1 kinase fluorescence polarization assay; actives 0.056% (n = 200,000); in the data active = inhibition above about 50%
DTT redox prof: compounds producing H2O2 with reducing agent – biochemical, NIH compound library profiling, artefact control for MLSCN library redox annotation, primary screen. activation, % at 10 µM. DTT-dependent redox cycling H2O2, phenol red/HRP absorbance; 100% = 100 µM peroxide control, 0% = buffer. AID 878, 2007. actives 0.03% (n = 200,000);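 active = activation of at least 50% relative to the plate's high and low controls in the primary single-dose screen; inactive = activation below 50%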;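 also: compound incubated with DTT at 0.8 mM final as the reducing agent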
zVAD death inh: inhibitors of zVAD-triggered necroptosis, primary screen, L929 cells | L929 zVAD necroptosis rescue, ATP luminescence, 24 h; with zVAD 60 µM | viability rescue, % at 10 µM | actives 0.38% (n = 220,000);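 active = activation, scaled between plate controls, above about 75%, limit read from the data; inactive = activation under that limit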
Hits are given with their value.

For COc1ccc2c(c1)C=C(C(=O)NCc1ccc(Cl)cc1)CO2 the results were PERK inh inactive, TNF death inh inactive, WT yeast gro inh 68, PKD1 kinase inh inactive, DTT redox prof inactive and zVAD death inh inactive.
Screening OC(COc1ccc2ccccc2c1Br)Cn1cnc(-c2ccccc2)c1 (stereo not drawn) returned PERK inh inactive, TNF death inh inactive, WT yeast gro inh 88, PKD1 kinase inh inactive, DTT redox prof inactive and zVAD death inh inactive.
Screening Cc1ccc(NC(=O)CN(C)Cc2nc3c(Br)cc(Br)cc3c(=O)[nH]2)cc1 returned PERK inh inactive, TNF death inh inactive, WT yeast gro inh inactive, PKD1 kinase inh inactive, DTT redox prof inactive and zVAD death inh inactive.
For CCC(=O)NC(=S)Nc1ccc(NC(=O)COc2ccc(Cl)cc2Cl)cc1 the results were PERK inh inactive, TNF death inh inactive, PKD1 kinase inh inactive, DTT redox prof inactive and zVAD death inh inactive.
`CCOC(=O)c1sc(NC(=S)NC(=O)c2ccccc2)c(C(=O)OCC)c1C` gave PERK inh inactive, TNF death inh inactive, WT yeast gro inh inactive, PKD1 kinase inh inactive, DTT redox prof inactive and zVAD death inh inactive.
Screening Fc1ccc(N/N=C2/CCSc3sccc32)c(F)c1 returned PERK inh inactive, TNF death inh inactive and zVAD death inh inactive.
Screening C/C(=N\NC(=S)NCc1ccccc1)c1ccc2c(c1)OCCO2 returned PERK inh inactive, TNF death inh inactive, WT yeast gro inh inactive, PKD1 kinase inh inactive, DTT redox prof inactive and zVAD death inh inactive.
Screening O=C(NCCc1nc2ccccc2[nH]1)c1cc([N+](=O)[O-])cc([N+](=O)[O-])c1 returned PERK inh inactive, TNF death inh inactive, WT yeast gro inh inactive, PKD1 kinase inh inactive, DTT redox prof inactive and zVAD death inh inactive.
`O=C(c1nnsc1S(=O)(=O)c1ccc(Cl)cc1)N1CCOCC1` gave PERK inh inactive, TNF death inh inactive, WT yeast gro inh inactive, PKD1 kinase inh inactive, DTT redox prof inactive and zVAD death inh inactive.
For COc1cc(CNCCc2c[nH]c3ccccc23)ccc1OCc1ccc(F)cc1 the results were PERK inh inactive, TNF death inh inactive, WT yeast gro inh 86, PKD1 kinase inh inactive, DTT redox prof inactive and zVAD death inh inactive.
Cn1c(=O)c2c(ncn2CC(=O)N/N=C/C=C/c2ccccc2[N+](=O)[O-])n(C)c1=O was read as PERK inh inactive, TNF death inh inactive and zVAD death inh inactive.
CCCc1nc2ccccc2c(=O)n1N was read as PERK inh 3.6, TNF death inh inactive, WT yeast gro inh inactive, PKD1 kinase inh inactive, DTT redox prof inactive and zVAD death inh inactive.
`C=C(C)C1CC=C(C)/C(=N\NC(=S)Nc2ccc(C)cc2)C1` (stereo not drawn) gave PERK inh inactive, TNF death inh inactive, WT yeast gro inh 61, PKD1 kinase inh inactive, DTT redox prof inactive and zVAD death inh inactive.
For Cn1c(=O)c2c(nc(Oc3ccc4c(c3)OCO4)n2Cc2ccc(Cl)cc2)n(C)c1=O the results were PERK inh inactive, TNF death inh inactive, WT yeast gro inh inactive, PKD1 kinase inh inactive, DTT redox prof inactive and zVAD death inh inactive.
Cc1ccc(-c2cc(-c3ccccc3)c(C#N)c(N)n2)o1 was read as PERK inh inactive, TNF death inh inactive, WT yeast gro inh 65, PKD1 kinase inh inactive, DTT redox prof inactive and zVAD death inh inactive.
`CCCCn1c(O)c(N=Nc2ccccn2)c2ccccc21` gave PERK inh inactive, TNF death inh inactive, WT yeast gro inh 67.6, PKD1 kinase inh inactive, DTT redox prof inactive and zVAD death inh inactive.
Screening CC(=O)Nc1nnc(C2=COCCO2)o1 returned PERK inh inactive, TNF death inh inactive, WT yeast gro inh inactive, PKD1 kinase inh inactive, DTT redox prof inactive and zVAD death inh inactive.
Screening Cc1onc(-c2ccccc2Cl)c1C(=O)Nc1sc2c(c1C(N)=O)CCC(C)C2 (stereo not drawn) returned PERK inh inactive, TNF death inh inactive, WT yeast gro inh 69, PKD1 kinase inh inactive, DTT redox prof inactive and zVAD death inh inactive.
For Cc1[nH]c(=O)[nH]c(=O)c1S(=O)(=O)N(CC(C)C)CC(C)C the results were PERK inh inactive, TNF death inh inactive, WT yeast gro inh inactive, PKD1 kinase inh inactive, DTT redox prof inactive and zVAD death inh inactive.
For O=C1CSC(c2ccc(F)cc2)N1c1nc2ccccc2s1 (stereo not drawn) the results were PERK inh inactive, TNF death inh inactive, WT yeast gro inh 75, PKD1 kinase inh inactive, DTT redox prof inactive and zVAD death inh inactive.
Screening Nc1nonc1C(=O)N/N=C/c1ccc(-c2ccc(Cl)c(C(=O)O)c2)o1 returned PERK inh inactive, TNF death inh inactive, WT yeast gro inh inactive, PKD1 kinase inh inactive, DTT redox prof inactive and zVAD death inh inactive.
`Cc1csc(NC(=O)c2c(O)c3c(n(CC(C)C)c2=O)CCCC3)n1` gave PERK inh inactive, TNF death inh inactive, WT yeast gro inh 63, PKD1 kinase inh inactive, DTT redox prof inactive and zVAD death inh inactive.
For NC(=S)N/N=C1/CCSc2ccc3ccccc3c21 the results were PERK inh inactive, TNF death inh inactive, WT yeast gro inh 76, PKD1 kinase inh inactive, DTT redox prof inactive and zVAD death inh inactive.
For COc1ccc(C2CC(c3ccc(Br)cc3)=NN2C(=O)c2cccnc2)cc1 (stereo not drawn) the results were PERK inh inactive, TNF death inh inactive, WT yeast gro inh 64.1, PKD1 kinase inh inactive, DTT redox prof inactive and zVAD death inh inactive.
Screening O=S(=O)(c1ccc2ncn(O)c2c1)N1CCOCC1 returned PERK inh inactive, TNF death inh inactive, WT yeast gro inh inactive, PKD1 kinase inh inactive, DTT redox prof inactive and zVAD death inh inactive.
`O=c1cnnc(N/N=C/c2cccs2)[nH]1` gave PERK inh 4.0, TNF death inh inactive and zVAD death inh inactive.
CC(C)C(c1nnnn1C(C)(C)C)N1CCN(c2cccc(Cl)c2)CC1 (stereo not drawn) was read as PERK inh inactive, TNF death inh inactive, WT yeast gro inh 75, PKD1 kinase inh inactive, DTT redox prof inactive and zVAD death inh inactive.
CCn1c(N)[n+](CC(=O)Nc2ccc(SC(F)F)cc2)c2ccccc21 was read as PERK inh inactive, TNF death inh inactive and zVAD death inh inactive.
Screening Cc1ccc(S(=O)(=O)N(CCCO)CC(O)CON=C2c3ccccc3-c3ccccc32)cc1 (stereo not drawn) returned PERK inh inactive, TNF death inh inactive, WT yeast gro inh 59, PKD1 kinase inh inactive, DTT redox prof inactive and zVAD death inh inactive.
